Experimental data from article PMC10812921, “Transcriptional Coactivator BOB1 (OBF1, OCA-B) Modulates the Specificity of DNA Recognition by the POU-Domain Factors OCT1 and OCT2 in a Monomeric Configuration”.

Columns and labels:
POU1 (OCT1 POU domain) = POU1 (OCT1 POU domain) (human, UniProt P14859 260-458); assay: EMSA-SELEX-seq; no BOB1; 20 mM Tris-HCl pH 7.6, 140 mM NaCl, 10% glycerol, 0.5 mM EDTA, 0.05% Triton X-100, 0.1 mg/mL BSA, 0.1 mg/mL poly(dI-dC), 5 mM DTT, room temperature, 20 min; high values mean tight binding; conditions: protein: recombinant; dsDNA, one strand shown
How it was run: (§1)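 A double-stranded random 35-nt library (300 ng, PCR-amplified) was incubated with 30 ng tagged POU-domain protein, with or without 28 ng coactivator protein, in 20 μL Tris–HCl pH 7.6 binding buffer for 20 min at RT. The proteins had been expressed in E. coli BL21, purified under denaturing conditions and renatured. Complex bands from native 6% PAGE were eluted and PCR-amplified over four rounds, then sequenced on Illumina. For binding preference, the percentage of sequenced 8-mers matching a motif pattern was calculated.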

POU2 (OCT2 POU domain) = target: T1, POU2 (OCT2 POU domain) (human, UniProt P09086 175-386); assay: as above; conditions: protein: recombinant; dsDNA, one strand shown
T1 sequence: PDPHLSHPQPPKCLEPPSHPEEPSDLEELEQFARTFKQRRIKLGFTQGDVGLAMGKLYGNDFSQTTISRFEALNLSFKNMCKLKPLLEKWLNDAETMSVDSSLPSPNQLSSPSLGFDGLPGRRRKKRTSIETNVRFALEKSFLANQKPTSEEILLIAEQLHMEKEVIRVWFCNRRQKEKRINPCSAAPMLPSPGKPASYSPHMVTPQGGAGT
How it was run: as §1

[1] = target: POU1 (OCT1 POU domain);BOB1 (OBF1, OCA-B) (human;human, UniProt P14859;Q16633 260-458;1-256, |); assay: EMSA-SELEX-seq; with BOB1 (ternary complex band); 20 mM Tris-HCl pH 7.6, 140 mM NaCl, 10% glycerol, 0.5 mM EDTA, 0.05% Triton X-100, 0.1 mg/mL BSA, 0.1 mg/mL poly(dI-dC), 5 mM DTT, room temperature, 20 min; high values mean tight binding; conditions: protein: recombinant;recombinant; copies: 1;1; dsDNA, one strand shown
How it was run: as §1

[2] = target: T2, POU2 (OCT2 POU domain);BOB1 (OBF1, OCA-B) (human;human, UniProt P09086;Q16633 175-386;1-256, |); assay: as above; conditions: protein: recombinant;recombinant; copies: 1;1; dsDNA, one strand shown
T2 sequence 1: T1 sequence
T2 sequence 2: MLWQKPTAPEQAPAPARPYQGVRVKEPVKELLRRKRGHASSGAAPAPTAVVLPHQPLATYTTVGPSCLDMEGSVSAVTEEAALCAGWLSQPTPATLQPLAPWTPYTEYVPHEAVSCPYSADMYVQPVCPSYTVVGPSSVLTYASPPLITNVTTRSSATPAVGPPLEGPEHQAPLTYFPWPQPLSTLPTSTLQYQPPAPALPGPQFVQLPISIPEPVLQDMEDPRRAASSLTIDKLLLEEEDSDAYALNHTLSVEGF
How it was run: as §1

Sequence of POU1 (OCT1 POU domain) (P14859 260-458): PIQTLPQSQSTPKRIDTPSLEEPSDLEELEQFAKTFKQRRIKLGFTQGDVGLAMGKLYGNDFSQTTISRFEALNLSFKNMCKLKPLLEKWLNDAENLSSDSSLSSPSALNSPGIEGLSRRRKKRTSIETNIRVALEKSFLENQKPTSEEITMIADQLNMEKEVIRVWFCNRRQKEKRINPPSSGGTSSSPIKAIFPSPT

| Sequence | binding signal (POU1 (OCT1 POU domain)) | binding signal (POU2 (OCT2 POU domain)) | binding signal [1] | binding signal [2] |
| --- | --- | --- | --- | --- |
| AGGGCAAA | 0.0568 % of ANNNNAAN 8-mers | 0.0466 % of ANNNNAAN 8-mers | 0.0675 % of ANNNNAAN 8-mers | 0.0462 % of ANNNNAAN 8-mers |
| ACGTCAAA | 0.0271 % of ANNNNAAN 8-mers | 0.0178 % of ANNNNAAN 8-mers | 0.0371 % of ANNNNAAN 8-mers | 0.0173 % of ANNNNAAN 8-mers |
| ACCATAAC | 0.032 % of ANNNNAAN 8-mers | 0.0213 % of ANNNNAAN 8-mers | 0.014 % of ANNNNAAN 8-mers | 0.0198 % of ANNNNAAN 8-mers |
| AGCCGAAG | 0.0168 % of ANNNNAAN 8-mers | 0.0201 % of ANNNNAAN 8-mers | 0.0195 % of ANNNNAAN 8-mers | 0.0182 % of ANNNNAAN 8-mers |
| ATCCGAAA | 0.0305 % of ANNNNAAN 8-mers | 0.0374 % of ANNNNAAN 8-mers | 0.0308 % of ANNNNAAN 8-mers | 0.0338 % of ANNNNAAN 8-mers |
| ATACAAAT | 0.318 % of ANNNNAAN 8-mers | 0.269 % of ANNNNAAN 8-mers | 0.526 % of ANNNNAAN 8-mers | 0.498 % of ANNNNAAN 8-mers |
| AGGGGAAC | 0.0416 % of ANNNNAAN 8-mers | 0.0414 % of ANNNNAAN 8-mers | 0.0355 % of ANNNNAAN 8-mers | 0.0487 % of ANNNNAAN 8-mers |
| ACTCCAAG | 0.0191 % of ANNNNAAN 8-mers | 0.0196 % of ANNNNAAN 8-mers | 0.0195 % of ANNNNAAN 8-mers | 0.0124 % of ANNNNAAN 8-mers |
| ACACTAAG | 0.0179 % of ANNNNAAN 8-mers | 0.0219 % of ANNNNAAN 8-mers | 0.0226 % of ANNNNAAN 8-mers | 0.0289 % of ANNNNAAN 8-mers |
| ACTGTAAC | 0.0175 % of ANNNNAAN 8-mers | 0.0224 % of ANNNNAAN 8-mers | 0.0203 % of ANNNNAAN 8-mers | 0.0165 % of ANNNNAAN 8-mers |
| AGGGCAAC | 0.0214 % of ANNNNAAN 8-mers | 0.0219 % of ANNNNAAN 8-mers | 0.0172 % of ANNNNAAN 8-mers | 0.0173 % of ANNNNAAN 8-mers |
| ATAACAAG | 0.0458 % of ANNNNAAN 8-mers | 0.0621 % of ANNNNAAN 8-mers | 0.0355 % of ANNNNAAN 8-mers | 0.0462 % of ANNNNAAN 8-mers |
| ATACGAAG | 0.0481 % of ANNNNAAN 8-mers | 0.0552 % of ANNNNAAN 8-mers | 0.0574 % of ANNNNAAN 8-mers | 0.0388 % of ANNNNAAN 8-mers |
| AAGCTAAA | 0.0347 % of ANNNNAAN 8-mers | 0.0449 % of ANNNNAAN 8-mers | 0.0453 % of ANNNNAAN 8-mers | 0.0347 % of ANNNNAAN 8-mers |
| ACCATAAG | 0.0324 % of ANNNNAAN 8-mers | 0.0414 % of ANNNNAAN 8-mers | 0.0238 % of ANNNNAAN 8-mers | 0.0248 % of ANNNNAAN 8-mers |
| AGTCGAAC | 0.0221 % of ANNNNAAN 8-mers | 0.0224 % of ANNNNAAN 8-mers | 0.0199 % of ANNNNAAN 8-mers | 0.0239 % of ANNNNAAN 8-mers |
| AATCAAAG | 0.0854 % of ANNNNAAN 8-mers | 0.0857 % of ANNNNAAN 8-mers | 0.122 % of ANNNNAAN 8-mers | 0.0916 % of ANNNNAAN 8-mers |
| AATTTAAG | 0.15 % of ANNNNAAN 8-mers | 0.142 % of ANNNNAAN 8-mers | 0.144 % of ANNNNAAN 8-mers | 0.12 % of ANNNNAAN 8-mers |
| AGCAGAAG | 0.0233 % of ANNNNAAN 8-mers | 0.0207 % of ANNNNAAN 8-mers | 0.0308 % of ANNNNAAN 8-mers | 0.0264 % of ANNNNAAN 8-mers |
| AACTGAAG | 0.0256 % of ANNNNAAN 8-mers | 0.0391 % of ANNNNAAN 8-mers | 0.0215 % of ANNNNAAN 8-mers | 0.0338 % of ANNNNAAN 8-mers |
| ATATTAAT | 0.424 % of ANNNNAAN 8-mers | 0.558 % of ANNNNAAN 8-mers | 0.142 % of ANNNNAAN 8-mers | 0.177 % of ANNNNAAN 8-mers |
| AAATTAAC | 0.334 % of ANNNNAAN 8-mers | 0.33 % of ANNNNAAN 8-mers | 0.188 % of ANNNNAAN 8-mers | 0.196 % of ANNNNAAN 8-mers |
| ACTTGAAG | 0.0198 % of ANNNNAAN 8-mers | 0.0236 % of ANNNNAAN 8-mers | 0.0273 % of ANNNNAAN 8-mers | 0.0239 % of ANNNNAAN 8-mers |
| AATCGAAG | 0.0408 % of ANNNNAAN 8-mers | 0.0547 % of ANNNNAAN 8-mers | 0.0531 % of ANNNNAAN 8-mers | 0.0495 % of ANNNNAAN 8-mers |
| AGAGTAAA | 0.0564 % of ANNNNAAN 8-mers | 0.0386 % of ANNNNAAN 8-mers | 0.0605 % of ANNNNAAN 8-mers | 0.0512 % of ANNNNAAN 8-mers |
| AACGGAAT | 0.0698 % of ANNNNAAN 8-mers | 0.0949 % of ANNNNAAN 8-mers | 0.0601 % of ANNNNAAN 8-mers | 0.0627 % of ANNNNAAN 8-mers |
| ATCTTAAT | 0.126 % of ANNNNAAN 8-mers | 0.176 % of ANNNNAAN 8-mers | 0.103 % of ANNNNAAN 8-mers | 0.135 % of ANNNNAAN 8-mers |
| ACTTAAAC | 0.0336 % of ANNNNAAN 8-mers | 0.046 % of ANNNNAAN 8-mers | 0.0277 % of ANNNNAAN 8-mers | 0.0355 % of ANNNNAAN 8-mers |
| AGCACAAT | 0.0233 % of ANNNNAAN 8-mers | 0.0311 % of ANNNNAAN 8-mers | 0.0258 % of ANNNNAAN 8-mers | 0.0264 % of ANNNNAAN 8-mers |
| ATCTCAAC | 0.0252 % of ANNNNAAN 8-mers | 0.027 % of ANNNNAAN 8-mers | 0.0254 % of ANNNNAAN 8-mers | 0.0264 % of ANNNNAAN 8-mers |
